Several values for one entry are separate records, joined by “and”; a condition that tells them apart may be missing. Equal entries are not always repeated. Results filed as inconclusive are left out. For some assays here: Measured potencies and affinities stand elsewhere. Activity calls are given as the source filed them. Unless noted, the rule behind the calls is not given here.
What was measured:
[1] = antimalarial activity against Dd2 strain (AID 2302;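 active = growth inhibition above 50% at the single 2 µM test dose, taken to imply half-maximal potency below 2 µM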;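 note: 0% = DMSO untreated growth and 100% = chloroquine plus artemisinin killed control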); details: P. falciparum Dd2 in RBCs, LDH growth readout, 72 h; at 2 µM; stronger effect = higher value
[2] = human hepatoma cell viability loss – ATP luminescence, cytotoxicity control for P. falciparum antimalarial project, primary screen (AID 2303;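 active = inhibition above 50%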;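 note: 0% = DMSO wells and 100% = digitonin-killed cells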); details: HepG2 viability, 24-48 h, at 10 µM, stronger effect = higher value
[3] = biological target: L-lactate dehydrogenase (Plasmodium falciparum (isolate CDC / Honduras)) (UniProt Q27743); assay: PfLDH activity inhibition – cell lysate, 3D7 strain, counter-screen for P. falciparum growth inhibition project (AID 2304);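 note: 0% = vehicle and 100% = reference inhibitor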; details: P. falciparum 3D7 crude extract, LDH APAD/NBT absorbance; at 2 µM; stronger effect = higher value
[4] = inhibition of 3D7 malaria parasite growth – strain 3D7 (AID 2306);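 note: 0% = DMSO wells and 100% = chloroquine plus artemisinin control wells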; details: P. falciparum 3D7 erythrocytic growth, LDH absorbance, 72 h; at 2 µM; stronger effect = higher value
[5] = biological target: Calcium-dependent protein kinase 1 (Plasmodium falciparum (isolate 3D7)) (UniProt P62344); assay: PfCDPK1 kinase inhibitors, biochemical, TCAMS library (AID 1159585; cut-off not given, nearly all actives have IC50 up to about 0.98 µM;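 note: inhibitors leave more ATP so luminescence rises with inhibition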); details: recombinant PfCDPK1, Kinase-Glo ATP depletion luminescence
[6] = biological target: Plasmodium falciparum protein kinase 6 (PK6, PF3D7_1337100) (UniProt Q8IDW1); assay: PfPK6 kinase inhibitors, biochemical, TCAMS library (AID 1159586); details: recombinant PfPK6, Kinase-Glo ATP depletion luminescence
[7] = biological target: Protein kinase 7 (PK7), Plasmodium falciparum 3D7 (PF3D7_0213400) (UniProt Q7YTF7); assay: inhibition of Plasmodium PK7 catalytic activity – biochemical, TCAMS antimalarial set, Kinase-Glo luminescence (AID 1159587); details: recombinant PfPK7, Kinase-Glo ATP depletion luminescence
[8] = biological target: Calcium-dependent protein kinase 4 (Plasmodium falciparum (isolate 3D7)) (UniProt Q8IBS5); assay: PfCDPK4 kinase inhibitors, biochemical, TCAMS library (AID 1159588; cut-off not given, nearly all actives have IC50 up to about 0.91 µM); details: recombinant PfCDPK4, Kinase-Glo ATP depletion luminescence
[9] = P. berghei load reduction in hepatocytes – cell-based, HepG2, luciferase luminescence, HepG2 viability, primary screen (AID 624349; in the data active = parasite load remaining mostly below about 12%, no sharp cut-off; inactive = mostly above about 10%;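 note: 100% = mean of DMSO negative control wells on the same plate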); details: P. berghei liver stage in HepG2, luciferase luminescence, concentration not given here; parasite load remaining: stronger effect = lower value; viability: measured here: HepG2 viability without parasites
[10] = system: Hepatitis C virus NS3 helicase; assay: blockers of NS3h binding to ssDNA – biochemical, fluorescence polarization, LOPAC1280 library, primary screen (AID 687035; in the data active = inhibition above about 37%); details: Purified HCV NS3 helicase, Cy5-dT15 ssDNA binding fluorescence polarization; stronger effect = higher value; concentration not given here
[11] = compounds altering Cy5-DNA-NS3h complex signal – biochemical, LOPAC1280, artefact control for HCV NS3 helicase inhibitor project (AID 687037); details: Cy5-DNA-NS3h complex fluorescence interference counterscreen
[12] = signal quenchers or enhancers, Cy5 substrate/SSB – biochemical, NIH Clinical Collection, E. coli SSB, artefact control for HCV NS3 helicase inhibitor project (AID 743268); details: Cy5-oligo bound E. coli SSB, fluorescence interference
[13] = system: Hepatitis C virus NS3 helicase; assay: blockers of NS3h binding to DNA – biochemical, fluorescence polarization, NIH Clinical Collection, primary screen (AID 743270); details: NS3 helicase binding to Cy5-dT15 DNA, stronger effect = higher value, concentration not given here
[14] = biological target: Single-stranded DNA-binding protein (Escherichia coli (strain K12)) (UniProt P0AGE0); assay: SSB-ssDNA binding inhibitors – biochemical, fluorescence polarization, NIH Clinical Collection, counter-screen for HCV NS3 helicase inhibitor project (AID 743271; in the data active = inhibition above about 28%); details: E. coli SSB-DNA binding, stronger effect = higher value, concentration not given here
[15] = compounds distorting NS3 helicase fluorescence signal – biochemical, NIH Clinical Collection, artefact control for HCV NS3 helicase inhibitor project (AID 743272); details: fluorescence interference counterscreen, HCV NS3 helicase assay; stronger effect = lower value;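 note: HCV NS3 helicase with a Cy5 labelled single stranded DNA probe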
[16] = system: Neuropilin-2 / VEGF-C interaction (human); assay: small molecules blocking Neuropilin-2/VEGF-C interaction – biochemical, microplate binding format, z-score (AID 743281); details: microplate NRP2/VEGF-C binding assay; stronger effect = lower value
[17] = modulation of C. elegans fzo-1 (AID 1259413);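 note: fzo-1 mutant C. elegans worms in liquid wells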; details: C. elegans fzo-1 modulator screen, mean read-out; stronger effect = higher value
[18] = EMT-state selective cytotoxicity in co-culture – imaging, PC-3E GFP, TEM4-18 mCherry, primary screen (AID 1345086;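 active = compounds killing one labelled cell type while sparing the other, by normalised counts and ratio limits, not self-fluorescent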;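 note: cells exposed to compound for 72 h before imaging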;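 for red/green cell ratio (normalised): normalised mesenchymal count divided by normalised epithelial count so high means epithelial killing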); details: PC-3E GFP / TEM4-18 mCherry co-culture, imaging cell counts, at 1 µM
[19] = viability loss in pontine glioma line – cell-based, JHH-DIPG-1, MIPE4.0, CellTiter-Glo, qHTS, dose response (AID 1347062; cut-off not given, nearly all actives have AC50 up to about 27 µM;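 note: cells exposed to compound for two days before readout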); details: JHH-DIPG-1 viability, CellTiter-Glo ATP luminescence
[20] = viability loss in pontine glioma line – cell-based, SU-DIPG-IV, MIPE4.0, CellTiter-Glo, qHTS, dose response (AID 1347063; cut-off not given, nearly all actives have AC50 up to about 30 µM;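 note: compound exposure lasted 48 hours before the viability readout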); details: CellTiter-Glo ATP luminescence
[21] = viability loss in pontine glioma line – cell-based, SU-DIPG-XXV, MIPE5.0, CellTiter-Glo, qHTS, dose response (AID 1347065; cut-off not given, nearly all actives have AC50 up to about 26 µM;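 note: cells exposed to compound for 48 hours before ATP readout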); details: CellTiter-Glo ATP luminescence
[22] = JHH-DIPG-1 glioma cell viability, MIPE5.0 library, CellTiter-Glo luminescence, qHTS (AID 1347067; cut-off not given, nearly all actives have AC50 up to about 26 µM;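 note: cells exposed to compound for 48 hours before readout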); details: JHH-DIPG-1 glioma viability, CellTiter-Glo ATP luminescence
[23] = growth inhibition of DIPG cells – cell-based, MIPE5.0 library, qHTS (AID 1347068; cut-off not given, nearly all actives have IC50 up to about 30 µM); details: SU-DIPG-XXV viability
[24] = compounds altering HSF1 focus formation in cells – imaging, Selleck Cancer Library (AID 1347162; in the data active = plate-normalised HSF1 focus index below about 0.46); details: human cells, HSF1 nuclear foci imaging, at 10 µM; SSMD: measured here: HSF1 foci SSMD mean; cell count: measured here: cell number; plate-normalised HSF1 focus index: stronger effect = lower value
[25] = blockers of cellular phospholipid synthesis – cell-based, LOPAC library, screen 4, primary screen (AID 1347384); details: animal cells, phospholipid biosynthesis inhibition screen; at 10 µM
[26] = MELAS cybrid and Rieske KO viability enhancers – cell-based, MELAS cybrids, Rieske KO mouse fibroblasts, CellTiter-Glo, primary screen (AID 1508586;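 active = mean z-score across replicates of 1.96 or higher in either the MELAS or the Rieske mutant cell line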;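 note: z relative to plate mean and SD of compound and empty wells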); details: low glucose
[27] = biological target: NAD(+) hydrolase SARM1 (Homo sapiens) (UniProt Q6SZW1); assay: blocking NAD cleavage by SARM1 SAM-TIR – cell lysate, NAD-Glo luminescence (AID 1508614;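 active = compound whose remaining NAD level is above about 45 nM, limit read from the data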;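 note: higher remaining NAD means stronger inhibition of SARM1 NADase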); details: SAM-TIR HEK293T lysate NADase, at 1 µM, stronger effect = higher value
[28] = galactose survival enhancers in mitochondrial complex I cybrids – cell-based, galactose medium, ATP luminescence, primary screen (AID 1645843;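 active = z-score of at least 1.8 in each of two replicates, scored against plate mean and spread of sample wells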;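 note: positive z means more ATP and so rescue of galactose-driven cybrid death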); details: complex I mutant cybrid cells, 72 h, stronger effect = higher value
[29] = system: F380Y; assay: BK channel mutant inhibitors and activators – cell-based, U2OS BacMam, thallium flux, beta subunits, selectivity assay, profiling panel (AID 1259406;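 active = thallium flux through the channel raised or lowered by more than 3 SD from vehicle-only wells, actives on both sides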;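 note: initial slope of Thallos dye fluorescence rise after thallium is added; log ratio against the mean of 0.3% DMSO vehicle wells on the same plate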); details: U2OS BacMam BK variants, at 30 µM
[30] = system: F380Y/beta1; assay: as above; details: U2OS BacMam BK variants, at 30 µM
[31] = system: F380Y/beta2Delta; assay: as above; details: U2OS BacMam BK variants, at 30 µM
[32] = system: F380Y/beta4; assay: as above; details: U2OS BacMam BK variants, at 30 µM
[33] = biological target: Calcium-activated potassium channel subunit alpha-1 (Homo sapiens) + Leucine-rich repeat-containing protein 26 (Homo sapiens) (UniProt Q12791+Q2I0M4); assay: as above; details: U2OS BacMam BK variants, F380Y/Slo1WT/gamma1, at 30 µM
[34] = system: R275C; assay: as above; details: U2OS BacMam BK variants, at 30 µM
[35] = system: R275C/beta1; assay: as above; details: U2OS BacMam BK variants, at 30 µM
[36] = system: R275C/beta2Delta; assay: as above; details: U2OS BacMam BK variants, at 30 µM
[37] = system: R275C/beta4; assay: as above; details: U2OS BacMam BK variants, at 30 µM
[38] = system: R275C/Slo1WT/beta2; assay: as above; details: U2OS BacMam BK variants, at 30 µM

Sequence of Plasmodium falciparum protein kinase 6 (PK6, PF3D7_1337100) (Q8IDW1 1-305): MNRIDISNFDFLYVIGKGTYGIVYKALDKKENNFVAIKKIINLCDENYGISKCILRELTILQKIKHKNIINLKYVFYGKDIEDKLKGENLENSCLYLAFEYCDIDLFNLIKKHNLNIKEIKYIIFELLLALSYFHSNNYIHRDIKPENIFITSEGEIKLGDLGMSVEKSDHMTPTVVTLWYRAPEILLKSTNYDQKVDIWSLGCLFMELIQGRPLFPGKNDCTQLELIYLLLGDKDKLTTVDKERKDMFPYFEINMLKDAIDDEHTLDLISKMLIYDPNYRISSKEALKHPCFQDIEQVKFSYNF
Sequence of Protein kinase 7 (PK7), Plasmodium falciparum 3D7 (PF3D7_0213400) (Q7YTF7 1-343): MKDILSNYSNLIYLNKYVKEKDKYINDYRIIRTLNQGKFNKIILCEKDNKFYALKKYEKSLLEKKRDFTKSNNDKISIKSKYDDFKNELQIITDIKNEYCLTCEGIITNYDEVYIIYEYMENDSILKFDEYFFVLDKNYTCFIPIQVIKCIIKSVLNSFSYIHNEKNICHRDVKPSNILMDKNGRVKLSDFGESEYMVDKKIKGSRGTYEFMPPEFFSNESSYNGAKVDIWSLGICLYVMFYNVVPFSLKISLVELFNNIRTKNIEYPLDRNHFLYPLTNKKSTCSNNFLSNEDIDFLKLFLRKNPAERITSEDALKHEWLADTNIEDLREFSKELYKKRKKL
Sequence of Calcium-dependent protein kinase 1 (Plasmodium falciparum (isolate 3D7)) (P62344 whole entry, looked up): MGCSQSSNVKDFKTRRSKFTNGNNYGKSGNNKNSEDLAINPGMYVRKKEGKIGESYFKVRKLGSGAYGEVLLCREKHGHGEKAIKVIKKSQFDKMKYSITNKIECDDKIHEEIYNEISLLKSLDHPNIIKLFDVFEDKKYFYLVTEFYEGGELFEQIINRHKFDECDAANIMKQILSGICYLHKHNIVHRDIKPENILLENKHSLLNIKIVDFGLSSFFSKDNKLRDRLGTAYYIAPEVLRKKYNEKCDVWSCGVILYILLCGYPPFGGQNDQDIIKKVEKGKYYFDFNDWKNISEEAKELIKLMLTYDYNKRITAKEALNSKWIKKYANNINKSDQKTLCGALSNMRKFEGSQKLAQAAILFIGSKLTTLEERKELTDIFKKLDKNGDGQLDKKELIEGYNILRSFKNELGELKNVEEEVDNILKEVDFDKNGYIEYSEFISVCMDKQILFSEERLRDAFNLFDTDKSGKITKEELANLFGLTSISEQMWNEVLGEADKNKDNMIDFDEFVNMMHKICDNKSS
Sequence of L-lactate dehydrogenase (Plasmodium falciparum (isolate CDC / Honduras)) (Q27743 whole entry, looked up): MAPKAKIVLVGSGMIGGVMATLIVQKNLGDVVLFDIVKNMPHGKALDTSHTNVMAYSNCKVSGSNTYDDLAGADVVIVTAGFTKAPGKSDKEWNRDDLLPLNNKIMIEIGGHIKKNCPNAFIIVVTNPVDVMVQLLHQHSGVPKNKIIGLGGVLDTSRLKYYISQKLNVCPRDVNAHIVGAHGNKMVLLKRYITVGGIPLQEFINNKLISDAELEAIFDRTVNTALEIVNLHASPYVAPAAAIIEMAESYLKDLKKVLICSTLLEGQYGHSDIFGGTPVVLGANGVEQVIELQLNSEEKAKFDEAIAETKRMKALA
Sequence of Calcium-dependent protein kinase 4 (Plasmodium falciparum (isolate 3D7)) (Q8IBS5 whole entry, looked up): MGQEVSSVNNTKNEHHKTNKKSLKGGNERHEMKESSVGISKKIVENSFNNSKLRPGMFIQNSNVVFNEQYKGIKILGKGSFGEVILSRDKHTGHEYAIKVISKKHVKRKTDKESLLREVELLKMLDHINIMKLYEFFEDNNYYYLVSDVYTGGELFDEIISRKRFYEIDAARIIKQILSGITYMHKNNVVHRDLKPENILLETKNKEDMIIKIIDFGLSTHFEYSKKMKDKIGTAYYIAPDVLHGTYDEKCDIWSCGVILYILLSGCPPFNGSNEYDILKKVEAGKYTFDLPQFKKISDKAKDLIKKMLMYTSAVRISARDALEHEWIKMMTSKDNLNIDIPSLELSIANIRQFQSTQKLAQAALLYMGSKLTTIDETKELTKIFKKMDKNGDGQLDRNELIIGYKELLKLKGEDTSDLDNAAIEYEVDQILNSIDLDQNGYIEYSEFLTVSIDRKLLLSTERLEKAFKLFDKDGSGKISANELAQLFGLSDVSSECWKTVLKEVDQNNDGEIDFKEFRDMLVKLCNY
Sequence of Calcium-activated potassium channel subunit alpha-1 (Homo sapiens) + Leucine-rich repeat-containing protein 26 (Homo sapiens) (Q2I0M4 whole entry, looked up, one chain of several): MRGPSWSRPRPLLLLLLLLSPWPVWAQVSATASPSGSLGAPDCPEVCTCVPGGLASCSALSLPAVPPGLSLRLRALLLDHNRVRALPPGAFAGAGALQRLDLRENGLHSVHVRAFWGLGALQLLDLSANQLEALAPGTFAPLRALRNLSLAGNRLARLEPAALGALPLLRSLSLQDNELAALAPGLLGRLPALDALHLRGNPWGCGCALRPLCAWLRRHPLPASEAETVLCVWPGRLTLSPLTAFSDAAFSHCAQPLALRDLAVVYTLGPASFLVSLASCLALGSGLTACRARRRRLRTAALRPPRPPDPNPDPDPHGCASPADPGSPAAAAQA
Sequence of NAD(+) hydrolase SARM1 (Homo sapiens) (Q6SZW1 whole entry, looked up): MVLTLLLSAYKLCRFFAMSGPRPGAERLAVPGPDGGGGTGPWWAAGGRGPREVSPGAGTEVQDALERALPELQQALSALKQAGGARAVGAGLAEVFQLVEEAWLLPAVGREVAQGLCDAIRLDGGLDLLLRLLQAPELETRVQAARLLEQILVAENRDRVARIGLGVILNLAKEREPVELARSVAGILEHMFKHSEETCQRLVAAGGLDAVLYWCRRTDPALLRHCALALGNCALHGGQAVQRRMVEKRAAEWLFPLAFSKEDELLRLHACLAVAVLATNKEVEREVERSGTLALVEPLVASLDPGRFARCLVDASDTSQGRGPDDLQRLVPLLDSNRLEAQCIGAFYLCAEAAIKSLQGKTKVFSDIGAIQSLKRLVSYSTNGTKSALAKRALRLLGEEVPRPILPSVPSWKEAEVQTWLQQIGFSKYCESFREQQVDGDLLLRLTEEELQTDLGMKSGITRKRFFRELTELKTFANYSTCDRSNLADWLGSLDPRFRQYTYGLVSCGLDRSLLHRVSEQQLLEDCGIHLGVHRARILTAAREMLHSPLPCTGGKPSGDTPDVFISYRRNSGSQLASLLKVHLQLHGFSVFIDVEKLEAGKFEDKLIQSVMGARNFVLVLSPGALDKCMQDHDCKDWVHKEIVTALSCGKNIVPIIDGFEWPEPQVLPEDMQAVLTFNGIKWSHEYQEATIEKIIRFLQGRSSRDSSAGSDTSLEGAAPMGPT

CC(C)CNCc1cccc(-c2cccc(CN(C(=O)NC3CCCCC3)C3CCN(Cc4ccccc4)CC3)c2)c1
active: growth inhibition [1] 87% | growth inhibition [4] 97%
inactive: inhibition [2] 32% | inhibition [3] 8% | outcome [5] | outcome [6] | outcome [7] | outcome [8]

COc1ccc(CC(C)NCC(O)c2ccc(Cl)c(Cl)c2)cc1 (configuration not stated)
active: growth inhibition [1] 96% | growth inhibition [4] 98%
inactive: inhibition [2] 0% | inhibition [3] 6% | outcome [5] | outcome [6] | outcome [7] | outcome [8]

CC[C@H]1CN2CC[C@H]1C[C@H]2[C@H](O)c1cc(-c2cccc(F)c2)nc2ccc(OC)cc12
active: growth inhibition [1] 97% | growth inhibition [4] 99%
inactive: inhibition [2] 34% | inhibition [3] 5% | outcome [5] | outcome [6] | outcome [7] | outcome [8]

CC(C)CNCc1ccc(-c2cccc(CN(C(=O)Nc3ccccc3)C3CCN(Cc4ccccc4)CC3)c2)cc1
active: growth inhibition [1] 95% | growth inhibition [4] 101%
inactive: inhibition [2] 48% | inhibition [3] 4% | outcome [5] | outcome [6] | outcome [7] | outcome [8]

CCC(C)(C)N[C@@H](C)[C@@H](O)c1ccc(C(F)(F)F)cc1
active: growth inhibition [1] 90% | growth inhibition [4] 97%
inactive: inhibition [3] 2% | outcome [5] | outcome [6] | outcome [7] | outcome [8]

CC(C)CNCc1ccc(-c2cccc(CN(C(=O)NC3CCCCC3)C3CCN(Cc4ccccc4)CC3)c2)cc1
active: growth inhibition [1] 88% | growth inhibition [4] 98%
inactive: inhibition [2] 20% | inhibition [3] 2% | outcome [5] | outcome [6] | outcome [7] | outcome [8]

CC(=O)Nc1ccc2[nH]cc(C3CCN(CC4CCN(C(=O)/C=C/c5ccc(Cl)c(Cl)c5)CC4)CC3)c2c1
active: growth inhibition [4] 96%
inactive: growth inhibition [1] 41% | inhibition [2] 10% | inhibition [3] -1% | outcome [5] | outcome [6] | outcome [7] | outcome [8]

N#Cc1ccc(N(CCCO)Cc2ccccc2C(F)(F)F)cc1C(F)(F)F
active: growth inhibition [4] 91%
inactive: growth inhibition [1] 23% | inhibition [2] 7% | inhibition [3] -5% | outcome [5] | outcome [6] | outcome [7] | outcome [8]

COCCNCc1ccc(-c2cccc(CN(C(=O)CCC3CCCC3)C3CCN(Cc4ccccc4)CC3)c2)cc1
inactive: inhibition [3] -2% | outcome [5] | outcome [6] | outcome [7] | outcome [8]
active: growth inhibition [1] 86% | inhibition [2] 50% | growth inhibition [4] 91%

CC(O)(CS(=O)(=O)c1ccc(F)cc1)C(=O)Nc1ccc(C#N)c(C(F)(F)F)c1 (configuration not stated)
7580: cell count [24]
71.8% and 108%: viability [9]
0.84: normalised cell number ([18]; measured here: mesenchymal TEM4-18 mCherry cell survival)
0.64: normalised cell number ([18]; measured here: epithelial PC-3E GFP cell survival)
0.621 and -0.29 and 0.356: z-score ([26]; Rieske KO mouse fibroblast survival, CellTiter-Glo 72 h)
inactive: parasite load remaining [9] 85.6% and 26.5% | inhibition [10] 0% | fluorescence ratio (interference) [11] 1 | fluorescence ratio [12] 1 | inhibition [13] 0.4% | inhibition [14] -0.87% | fluorescence ratio [15] 0.95 | z-score [16] 0.117 | mean signal [17] 225 | red/green cell ratio (normalised) ([18]; actives lie on both sides) 1.31 | outcome [21] | outcome [22] | outcome [23] | plate-normalised HSF1 focus index [24] 1.1 | outcome [25] | z-score ([26]; MELAS cybrid survival, CellTiter-Glo 48 h, stronger effect = higher value) -0.358 and -0.11 and 0.746 | remaining NAD [27] 10 nM | z-score [28] -0.24 and -0.44 and 0.235 | log fold change Tl+ flux [29] -0.0003 | log fold change Tl+ flux [30] 0.0749 | log fold change Tl+ flux [31] -0.0358 | log fold change Tl+ flux [32] -0.0644 | log fold change Tl+ flux [33] 0.0529 | log fold change Tl+ flux [34] -0.0123 | log fold change Tl+ flux [37] 0.0752 | log fold change Tl+ flux [38] -0.00212
2.85: SSMD [24]
active: AC50 [19] 9.35 µM | AC50 [20] 13.2 µM | log fold change Tl+ flux [35] 0.266 | log fold change Tl+ flux [36] 0.179

Reference: PubChem BioAssay
